Sampled rows, rich in hits. Any-hit rate of the full collection: about 10%.
Gal4-VP16 FLuc = inhibits Gal4-VP16 luciferase reporter, ROR gamma counter-screen | Drosophila S2 Gal4-VP16 UAS-luciferase, luminescence, 20 h | Potency, µM (doses to about 53.6 µM), for inactives: top-dose activity, negative = inhibition, hits mostly inhibitors | actives 3.5% (n = 310,000) | AID 2546;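 also: Gal4-VP16 expression switched on by copper sulfate through the metallothionein promoter; % is scaled to controls: 0 for no effect and ±100 for the full control effect; nearly all actives have a fitted effect of over 50% in size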
MCF10A rereplic = DNA re-replication induction in MCF 10a cells. MCF 10A DNA re-replication, Hoechst nuclear intensity, 48 h. Potency, µM (highest dose often 46.1 µM), for the others: at the top dose activity, positive = re-replication, actives largely listed as activators. actives 2.9% (n = 350,000); also: % of control where 0% means no effect; nearly all actives have a fitted effect of over 50% in size
SW480 rereplic = induces DNA re-replication in SW480 colon adenocarcinoma cells; Potency, µM (titrated, usually from 46.1 µM), for inactives: at the top dose re-replication activation, most hits filed as activators; actives 1.8% (n = 340,000); SW480 DNA re-replication, Hoechst DNA content imaging, 48 h; AID 624297; also: % of control where 0% means no effect; nearly all actives have a fitted effect of over 55% in size
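SW480 cells exposed to compounds for 48 hr at 37 C, 5% CO2, then Hoechst-stained 40 min. Nuclear DNA content imaged by fluorescence scanning (405 nm excitation, 500-530 nm emission); re-replication scored as increased high-intensity nuclei.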
ELG1 DNA repair = blocks ELG1-dependent DNA repair in HEK293T cells; HEK293T ELG1-luciferase reporter, luminescence, 16 h; DNA damage induced by 5-fluorouridine; Potency, µM (doses to about 46.1 µM), without a hit: top-dose activity change, negative = inhibition, most hits filed as inhibitors; actives 2.3% (n = 330,000); also: % is scaled to controls: 0 for no effect and ±100 for the full control effect; nearly all actives have a fitted effect of over 55% in size
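Overnight (16 hr) co-exposure of 2,000 cells/well to 5-fluorouridine and compound at 37 °C preceded detection. Luciferase was quantified via ONE-Glo luminescence; loss of signal denotes inhibition.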
RORgamma inh = blocks mouse ROR gamma transcriptional activity | P51450 | Drosophila S2 Gal4-RORgamma UAS-luciferase reporter, 20 h | Potency, µM (highest dose often 53.6 µM), without a hit: top-dose activity change, negative = inhibition, hits mostly inhibitors | actives 5.4% (n = 310,000); also: % is scaled to controls: 0 for no effect and ±100 for the full control effect; nearly all actives have a fitted effect of over 60% in size
Target sequence (P51450 whole entry, looked up, the tested form may be a part): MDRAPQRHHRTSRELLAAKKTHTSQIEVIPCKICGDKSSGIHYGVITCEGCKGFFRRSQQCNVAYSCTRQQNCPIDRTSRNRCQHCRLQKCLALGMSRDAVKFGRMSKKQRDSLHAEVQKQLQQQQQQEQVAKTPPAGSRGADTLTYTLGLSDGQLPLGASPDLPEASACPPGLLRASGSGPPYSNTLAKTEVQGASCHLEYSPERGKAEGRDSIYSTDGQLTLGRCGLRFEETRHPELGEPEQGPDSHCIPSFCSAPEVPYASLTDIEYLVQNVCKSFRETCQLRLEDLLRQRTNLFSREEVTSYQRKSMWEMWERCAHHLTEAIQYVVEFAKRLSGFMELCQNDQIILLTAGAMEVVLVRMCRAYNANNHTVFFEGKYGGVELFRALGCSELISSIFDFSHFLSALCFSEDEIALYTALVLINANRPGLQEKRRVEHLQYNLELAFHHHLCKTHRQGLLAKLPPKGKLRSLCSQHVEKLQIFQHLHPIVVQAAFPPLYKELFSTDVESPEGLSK
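A Gal4/UAS one-hybrid system in insect cells: metallothionein-promoter Gal4–ROR gamma fusion plus Photinus luciferase reporter. Copper sulfate 700 uM final, 20 hr ambient incubation, luminescent detection after 10 min with reagent.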
* hit, by the source's call; ? = inconclusive; / = no result given; [ ] = another dose, or the depositor's remark. Calls follow the shape of the dose curve; as a rule, active = well fitted curve in the direction sought with a large enough effect; inconclusive = small, poorly fitted or top-dose-only effect, or another doubt; inactive = no such curve, though single readings can be large; an effect the other way counts as inactive or inconclusive. Potency is read from the fitted curve at half-maximal effect.

SMILES | Gal4-VP16 FLuc | MCF10A rereplic | SW480 rereplic | ELG1 DNA repair | RORgamma inh
CC1CCc2c(sc(NC(=O)c3ccccc3C(=O)O)c2C#N)C1 (stereo unspecified) | -12.1% | 3.5% | ? | ? | -9.8%
COCCN(C(=O)COC(=O)c1c(NC(C)=O)sc(C)c1C)c1c(N)n(Cc2ccccc2)c(=O)[nH]c1=O | / | 1.0% | -0.5% | ? | /
CCc1cccc(NC(=S)N(CCN(C)C)C(C)c2ccncc2)c1 (stereo unspecified) | -2.1% | -1.3% | -32.8% | -7.1% | 14.1µM*
CCc1nn(CC(=O)N2CCN(c3ccc(OC)cc3)CC2)c(=O)c2cc3occc3n12 | -7.9% | 10.5% | 6.1% | -4.2% | 12.4%
O=S1(=O)CCC(NS(=O)(=O)c2ccc3ccccc3c2)C1 (stereo unspecified) | 4.0% | -19.5% | -18.0% | -2.6% | -7.5%
O=C(Nc1ccc2c(c1)OCO2)c1cc(-c2ccc(O)cc2)on1 | ? | 10.3µM* | ? | ? | 0.0%
Cc1ccc(Nc2nc(-c3sc(NC(=O)c4ccco4)nc3C)cs2)cc1 | -1.3% | -18.2% | -8.4% | 10.3µM* | ?
Cc1cc(Cl)ccc1OCc1n[nH]c(=S)n1C1CCCCC1 | 2.51µM* | 25.9µM* | -1.5% | 6.1% | 0.794µM*
O=C(N/N=C/c1ccc([N+](=O)[O-])o1)c1ccc(NS(=O)(=O)c2cccs2)cc1 | -4.2% | 18.4µM* | ? | 20.6µM* | 33.5%
CCN1CCN(CCNC(=O)c2ccc3c(c2)N(Cc2ccc(F)cc2)C(=O)/C(=C/c2ccccc2)S3)CC1 | ? | ? | ? | ? | 15.8µM*
COc1cc2c3nnc(-c4ccc(F)cc4)c-3cn(Cc3ccccc3)c2cc1OC | 7.08µM* | ? | ? | -4.0% | 11.2µM*
CC1CCN(CCNC(=O)c2ccc3c(=O)n(Cc4ccc(Cl)cc4)c(=S)[nH]c3c2)CC1 | ? | 1.7% | -0.9% | 5.6% | 11.2µM*
COc1ccc(C(=O)NC(=S)NCCc2ccccc2)cc1 | ? | 7.0% | -0.7% | 15.9% | 10µM*
CCNS(=O)(=O)c1ccc(NC(=O)c2ccccc2SCCOC)cc1 | -3.8% | 7.9% | 8.8% | -11.8% | -3.9%
COc1ccc(S(=O)(=O)NCCC(=O)Nc2ccc(C)cc2)cc1 | 1.6% | -0.2% | -3.5% | 2.3% | -3.4%
N=c1c(C(=O)NCc2ccc3c(c2)OCO3)cc2c(=O)n3ccccc3nc2n1CC1CCCO1 (stereo unspecified) | -5.6% | ? | 23.1µM* | -1.0% | 1.8%
CCCCCC(=O)NNC(=S)NC(=O)c1cccc([N+](=O)[O-])c1 | 5.01µM* | 6.9% | -12.1% | -7.5% | 3.55µM*
CN(C)S(=O)(=O)c1cccc(NC(=O)c2ccc3c(c2)S(=O)(=O)N=C2CCCCCN23)c1 | / | / | / | -13.0% | /
CCc1n(CC(O)COC2CCCCC2)c2ccccc2[n+]1C (stereo unspecified) | -1.5% | -7.1% | -9.2% | 5.2% | -13.9%
CC1S/C(=N/N=C/c2ccco2)NC1=O (stereo unspecified) | ? | 7.0% | 1.5% | ? | 11.2µM*
O=C(CCCOc1ccccc1)Nc1cccnc1 | 23.8% | ? | -2.1% | 1.6% | 41.4%
COc1ccc(OC)c2nc(-c3ccncc3)ccc12 | -12.1% | -4.1% | -19.8% | ? | 3.4%
O=C(N/N=C/c1ccc(-c2cccc([N+](=O)[O-])c2)o1)c1ccc([N+](=O)[O-])cc1 | 5.01µM* | -35.4% | ? | ? | 2.51µM*
Cn1nnnc1SCC(=O)N1c2ccccc2Sc2ccccc21 | 1.9% | 3.1% | -2.6% | -6.2% | 5.8%
O=S1(=O)c2ccc(Br)cc2OC(COCc2ccccc2)CN1Cc1ccccc1 (stereo unspecified) | / | -6.0% | ? | -11.7% | /
SMILES | Gal4-VP16 FLuc | MCF10A rereplic | SW480 rereplic | ELG1 DNA repair | RORgamma inh
C/C(=N\NC(N)=S)c1ccccc1 | 14.7% | 9.2% | 1.5% | 27.1% | 14.4%
CCCC(NCC(O)COc1ccc(-c2ccccc2)cc1)c1ccccc1 (stereo unspecified) | ? | 4.11µM* | 5.17µM* | ? | ?
O=C(Cc1ccccc1)NCc1ccc(-n2cccc2)cc1 | -7.1% | 10.3µM* | 6.51µM* | -2.8% | -7.4%
O=C(NC1CCCc2c1cnn2-c1ccccc1F)c1ccccn1 (stereo unspecified) | 3.2% | -2.8% | -0.3% | ? | 52.1%
COc1ccccc1NC(=O)CNC(c1ccccc1)c1ccccc1 | 5.3% | ? | 7.1% | 8.5% | -29.6%
CCC1Oc2ccc(C)cc2N(CC(=O)NCC2CCCO2)C1=O (stereo unspecified) | 7.1% | -23.2% | -20.2% | 13.6% | -3.7%
O=C(Nc1nnc(C2CC2)o1)c1ccc(S(=O)(=O)N2CCCc3ccccc32)cc1 | 0.708µM* | 10.1% | 3.9% | 7.31µM* | 0.316µM*
O=C(c1cccc(C(=O)N2CCN(c3ccccc3F)CC2)c1)N1CCN(c2ccccc2F)CC1 | -1.8% | 13.5% | 2.8% | 16.4µM* | 16.0%
CC1CCc2sc(-c3n[nH]c(=S)o3)cc2C1 (stereo unspecified) | ? | -8.1% | -214.8%[1.84 µM] | ? | ?
CC1CCN(c2c(NCc3ccc(C(=O)N(C)C4CCCCC4)cc3)c(=O)c2=O)CC1 | 7.1% | 2.3% | -0.3% | ? | -4.2%
CC(=O)c1cccc(NC(=O)C2=CC(c3ccc4c(c3)OCO4)=NS(=O)(=O)N2C)c1 | 2.8% | 3.1% | -3.3% | -3.0% | 24.5%
COc1ccc(-n2ncc3c(N(C)C4CCCCC4)ncnc32)cc1 | 8.91µM* | -7.3% | -4.9% | ? | 0.251µM*
COc1cc(/C=C(\CC(=O)O)c2nc3ccccc3s2)ccc1OCC(=O)Nc1ccccc1F | / | ? | -5.0% | / | /
O=C(Nc1ccc(-c2nc3ccccc3[nH]2)cc1)c1ccco1 | ? | 6.5% | 0.2% | ? | ?
Cc1ccc(S(=O)(=O)N2CCN(S(=O)(=O)N3CCCCC3)CC2)c(C)c1 | -1.1% | 23.7% | -0.7% | 16.4µM* | -5.0%
COC(=O)c1c(NC(=O)c2cccc(S(=O)(=O)N3CCN(C)CC3)c2)sc(C)c1C | / | 20.6µM* | ? | ? | /
COc1ccccc1OCCn1cc(/C=C(\C#N)C(=O)NCc2ccco2)c2ccccc21 | -2.7% | 13.5% | -63.5% | ? | 32.7%
Cc1onc(-c2ccccc2)c1-c1nnc(-c2ccccc2C(F)(F)F)o1 | 2.2% | ? | 1.4% | ? | 28.6%
O=C1CC(N2CCN(c3ccc(O)cc3)CC2)C(=O)N1c1ccc2c(c1)OCO2 (stereo unspecified) | 5.4%[10 µM] | -1.9% | -1.8% | 3.6% | -0.3%
O=C(CN1C(=O)/C(=C2\SC(=S)N(C3CCS(=O)(=O)C3)C2=O)c2ccccc21)Nc1ccccc1 (stereo unspecified) | -20.9% | -3.6% | -9.9% | 3.7% | 0.891µM*
COc1ccc(CCCc2n[nH]c(=S)o2)cc1 | 4.6%[10 µM] | -20.8% | ? | 3.1% | 12.6µM*
COc1cc(C(=O)NCC(=O)N/N=C/c2ccc(-c3cccc([N+](=O)[O-])c3)o2)cc(OC)c1OC | 1.3% | 3.5% | -2.4% | ? | ?
C[C@@]12C(=O)Nc3ccc(Cl)cc3C(=O)N1[C@H]1c3cc(Cl)ccc3OC[C@@H]1[C@@H]2c1ccccc1 | / | 0.3% | ? | -5.7% | /

Screening data (PubChem BioAssay)
